Reference: paper PMC7819943, “Rice protein-binding microarrays: a tool to detect cis-acting elements near promoter regions in rice”
In all, about 39,000 sequences were measured (“fluorescence intensity (a.u.)”: median about 4,300, highest 2% from about 39,000 on). The sample as a whole holds a higher share of the highest values than the screen did.

Target: T1, OsSMF1 (Oryza sativa, UniProt Q6ZLB0 1-436)
T1 sequence: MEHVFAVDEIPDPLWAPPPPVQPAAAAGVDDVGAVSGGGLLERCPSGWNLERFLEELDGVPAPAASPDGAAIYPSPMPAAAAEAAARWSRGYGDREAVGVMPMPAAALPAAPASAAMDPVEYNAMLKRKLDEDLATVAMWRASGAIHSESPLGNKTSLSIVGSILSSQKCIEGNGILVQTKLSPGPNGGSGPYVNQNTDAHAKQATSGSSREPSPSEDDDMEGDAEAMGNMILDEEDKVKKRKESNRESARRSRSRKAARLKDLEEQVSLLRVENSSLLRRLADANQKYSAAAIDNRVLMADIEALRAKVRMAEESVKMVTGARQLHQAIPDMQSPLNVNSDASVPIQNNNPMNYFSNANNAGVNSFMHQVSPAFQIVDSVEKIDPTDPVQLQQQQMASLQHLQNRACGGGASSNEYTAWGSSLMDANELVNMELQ
Assay: protein-binding microarray (RPBM); PBS, 2% BSA, 51.3 ng/ul salmon testes DNA, 50 uM zinc acetate, 200 nM TF, 25 C, 1 h; high values mean tight binding
Conditions: protein: recombinant; tags: N-terminal polyhistidine and DsRed monomer fusion (pET32a); chain copies: 2; label: CyDye5-dUTP incorporated in the synthesized complementary strand; 3' TTTTT single-stranded linker to array surface; dsDNA, one strand shown
In short: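 Polyhistidine-tagged DsRed fusions of transcription factors, joined at the N-terminus, were expressed in E. coli BL21-CodonPlus and isolated on Ni–NTA. They were incubated at 200 nM for 1 h at 25 °C on a custom Agilent array, double-stranded and BSA-blocked, in PBS with 2% BSA, salmon testes DNA and 50 µM zinc acetate. The binding signal is per-feature fluorescence intensity (arbitrary units) read on an Axon 4000B scanner after washing.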

Sequence | binding signal
ACCGGGTCGCGCGCGTCGTTGAAACGTCACACCTAGCTAACGGAGTCACCTAGTGCAG | 4280 fluorescence intensity (a.u.)
TTTTCGGATCAAATTGCCACGTAAGCGCCACGTCAGATGACGGAGTCACCTAGTGCAG | 16000 fluorescence intensity (a.u.)
CGCCATGTGTCAACTGGCATGGCCGTGCGCTGGCACACACCGGAGTCACCTAGTGCAG | 5160 fluorescence intensity (a.u.)
CATATAACAAGTGACTGGCACACAAACCCACAATGAAGTGCGGAGTCACCTAGTGCAG | 43500 fluorescence intensity (a.u.)
TATGAAAGTTTTCGATGTGATGTAATGTGATGGAAAGTTACGGAGTCACCTAGTGCAG | 3140 fluorescence intensity (a.u.)
TCCCACATTAAATTTACTCATTAGTTGTTAGGAATCGACACGGAGTCACCTAGTGCAG | 20600 fluorescence intensity (a.u.)
CACCCGCCGCTGCTCTGCCTACTCGCCGGCCACCTCCTCACGGAGTCACCTAGTGCAG | 3720 fluorescence intensity (a.u.)
AAGGGCAGCTCAGTCATGGCTGCCACGAGGACAGATGTGGCGGAGTCACCTAGTGCAG | 4760 fluorescence intensity (a.u.)
CTTGGTGGTTTTATAGGGTGGTTTCGCTGACGTGGCGTGGCGGAGTCACCTAGTGCAG | 44600 fluorescence intensity (a.u.)
AGTATGAAAGACCTGAGGATGACCCGGATTATATTCCTATCGGAGTCACCTAGTGCAG | 3320 fluorescence intensity (a.u.)
GACCATAAGTGTCCACGTATGCAAAACTCGACCTCCGTTTCGGAGTCACCTAGTGCAG | 13800 fluorescence intensity (a.u.)
CCAAACTAATTAAGACAGCCAACTCACCTCCATCATATAACGGAGTCACCTAGTGCAG | 65500 fluorescence intensity (a.u.)
ATATAAATAGGTTTCGAGGTAGAATATCAAAACAAGGATGCGGAGTCACCTAGTGCAG | 39300 fluorescence intensity (a.u.)
TGCGCCGTCTGCGTCAGCGTGCCTCGTCGCAGTCGCAGGCCGGAGTCACCTAGTGCAG | 6400 fluorescence intensity (a.u.)
AATCCGCCGAGGGACTTATTGTGACCGGTTTTGATTAGTTCGGAGTCACCTAGTGCAG | 19600 fluorescence intensity (a.u.)
CACCCGTGCGTAATCATGACGCCGGGGTGACGTCACCATCCGGAGTCACCTAGTGCAG | 30200 fluorescence intensity (a.u.)
ACCGACGCGGACAGCCACAGTCCAGTCACACACCACACCACGGAGTCACCTAGTGCAG | 5320 fluorescence intensity (a.u.)
TCATCATCAAGACTGAGTCACTGACACGTGTGCACCTATGCGGAGTCACCTAGTGCAG | 27900 fluorescence intensity (a.u.)
TTTTCGCTGAGGTGGCAGGTTAACTTGTCTGCTTTCGGCCCGGAGTCACCTAGTGCAG | 39300 fluorescence intensity (a.u.)
GCGTGTGCATCTGCCATGTAATCCAAAATATAGCCATGAACGGAGTCACCTAGTGCAG | 3660 fluorescence intensity (a.u.)
AAAAGCAAAAGCAAAAGAAACACGTCCTTATTCCTCTCTCCGGAGTCACCTAGTGCAG | 3910 fluorescence intensity (a.u.)
AGCGACGAGTAAACAAAGCGCGGCGTAGCATGTGATGTGGCGGAGTCACCTAGTGCAG | 4440 fluorescence intensity (a.u.)

Sequence | binding signal
TAGTAGATAGCTTTGCTCTCTCTCTTCATTTAATATATTCCGGAGTCACCTAGTGCAG | 4540 fluorescence intensity (a.u.)
GTGGAATATTTCTGATCATGGTTTGGGAATAAACGTTCTGCGGAGTCACCTAGTGCAG | 3310 fluorescence intensity (a.u.)
GAGAGCTCCCTTTTCGTACCACCTCGCCGCGTCGGCTGCTCGGAGTCACCTAGTGCAG | 4870 fluorescence intensity (a.u.)
AATAAGTGCAGTTGTGGGAATCCGTGTTGAACGTTTGACCCGGAGTCACCTAGTGCAG | 14300 fluorescence intensity (a.u.)
CACGTGGGACGAAAACTAGGTCAACATCGCCACGTCAGCGCGGAGTCACCTAGTGCAG | 45900 fluorescence intensity (a.u.)
TTTGAAACCCCTCCTCCTCCTCCTTCCCCAACACACAATCCGGAGTCACCTAGTGCAG | 3250 fluorescence intensity (a.u.)
CGACGGCCACAACCGGTTGTGGCGGCGTCTGCGTTGGCAGCGGAGTCACCTAGTGCAG | 5430 fluorescence intensity (a.u.)
CTCCGTCCACTGGACAGGGCAGAGGCTGCCTACCAGACACCGGAGTCACCTAGTGCAG | 4640 fluorescence intensity (a.u.)
ACCTGTGAATGTCTCTAGTGTGACGACTCTACTTCAGTTTCGGAGTCACCTAGTGCAG | 4050 fluorescence intensity (a.u.)
TTTTGGATGCAGCATATGGTTGTCCCGATGCAAAATCCTCCGGAGTCACCTAGTGCAG | 4530 fluorescence intensity (a.u.)
AGATTAAGGAGTCCTCCATCTATATAATCCAATCTATCTCCGGAGTCACCTAGTGCAG | 21400 fluorescence intensity (a.u.)
GAGCCGAGACTGAGAGAGAGATCGGCGCCGGCTGTGAACGCGGAGTCACCTAGTGCAG | 48100 fluorescence intensity (a.u.)
TTCAGGTGATGAGTCAATGGAGGAGGATGTCATGGAGATTCGGAGTCACCTAGTGCAG | 4750 fluorescence intensity (a.u.)
GTAGGTGACATGTGTGGTGTCACACTGACTCAGCCATCACCGGAGTCACCTAGTGCAG | 10600 fluorescence intensity (a.u.)
AAATGGGGCCTAGAGTTCCAACCAATTGCAGCAAGAGCAGCGGAGTCACCTAGTGCAG | 3230 fluorescence intensity (a.u.)
CAGAAGGATATATGTTTTATAATTTATTCAAATACTAGATCGGAGTCACCTAGTGCAG | 41400 fluorescence intensity (a.u.)
CCTCCTGCTCAGAGGCAGTTCGGTGACGAGCGGGTTGGAGCGGAGTCACCTAGTGCAG | 24400 fluorescence intensity (a.u.)
AAGAAACAACACACGTTAGCATTTCACTGCTATTAAGTTCCGGAGTCACCTAGTGCAG | 5010 fluorescence intensity (a.u.)
GCCTGTAGCCTGGTGGTTACAAGAGCCTCAGTAGCACCTGCGGAGTCACCTAGTGCAG | 3250 fluorescence intensity (a.u.)
ATTCGTTATACTAGGTGACATCTCATCTAATATTTGTTTACGGAGTCACCTAGTGCAG | 4270 fluorescence intensity (a.u.)
AGCGGCAGTAGCAAGGGAGCTAGGCCCCGAAGGAAAACCGCGGAGTCACCTAGTGCAG | 46000 fluorescence intensity (a.u.)
TATTGATTGATTGGTTAGTACTACAGTACTGTAGGAGTGGCGGAGTCACCTAGTGCAG | 29800 fluorescence intensity (a.u.)
